The text below walks through data of PubChem BioAssay.

Active and inactive are the calls of the source. Unless noted, how the calls were made is not given here.

A short description of test [1]: compound effects on lung adenocarcinoma cell viability – A549, calcein-AM fluorescence, 48 h, basal, profiling panel (AID 1162). Further: test concentration not given here. Particulars: higher = more signal.
Test [2] is described as follows: compound effects on differentiated 3T3-L1 adipocyte viability – cell-based, 3T3-L1 adipocytes, calcein-AM fluorescence, 48 h, basal, profiling panel (AID 1163). Further: test concentration not given here. Particulars: 3T3-L1 adipocytes viability, higher = more signal.
Test [3] in a line: compound effects on hepatocellular carcinoma cell viability – HepG2, calcein-AM fluorescence, 48 h, basal, profiling panel (AID 1164). Further: test concentration not given here. Particulars: higher = more signal.
The nature of test [4]: compound effects on multiple myeloma cell viability – MM1S, calcein-AM fluorescence, 48 h, basal, profiling panel (AID 1165). Further: test concentration not given here. Conditions: higher = more signal.
Test [5] can be described thus: calcein-AM signal in unstimulated myeloma cells – cell-based, calcein-AM fluorescence, 48 h, PK04 Diversity Set, profiling panel (AID 1166).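 Further: cells grown under basal conditions without added stimulus; test concentration not given here.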 Particulars: RPMI8226 myeloma viability, higher = more signal.
Test [6] can be described thus: JC-1 mitochondrial signal, unstimulated HepG2 cells – cell-based, JC-1 fluorescence, 24 h, 100 nL compound, profiling panel (AID 1167). Further: test concentration not given here. Conditions: HepG2 mitochondrial potential, higher = more signal.
Test [7] in a line: JC-1 mitochondrial signal, unstimulated adipocytes – cell-based, JC-1 fluorescence, 3T3-L1 adipocytes, 24 h, 100 nL compound, profiling panel (AID 1168). Further: test concentration not given here. Particulars: JC-1 mitochondrial fluorescence, higher = more signal, called active from +8 up or from −8 down.
Test [8] in a line: JC-1 mitochondrial signal, unstimulated myeloma cells – cell-based, JC-1 fluorescence, RPMI8226, 24 h, 100 nL compound, profiling panel (AID 1169). Further: test concentration not given here. Conditions: JC-1 mitochondrial potential fluorescence, higher = more signal.
The nature of test [9]: JC-1 mitochondrial signal, unstimulated MM1S myeloma – cell-based, JC-1 fluorescence, 24 h, 100 nL compound, profiling panel (AID 1170). Further: test concentration not given here. Conditions: MM1S mitochondrial potential, higher = more signal.
Test [10] in a line: resazurin metabolic signal in A549 cells – cell-based, resazurin fluorescence, 24 h, PK04 Diversity Set, profiling panel (AID 1171). Further: test concentration not given here. Particulars: A549 viability, higher = more signal, called active from +8 up or from −8 down. In general terms: The colour change of resazurin is a common sign of viable cells or microbes.
Test [11] can be described thus: resazurin metabolic signal in HepG2 cells – cell-based, resazurin fluorescence, 24 h, PK04 Diversity Set, profiling panel (AID 1172). Further: test concentration not given here. Particulars: HepG2 viability, higher = more signal.
Test [12] is described as follows: budding yeast growth changes without added modifier – OD600, strain BY4716, 24 h, basal condition, primary screen (AID 1173). Particulars: S. cerevisiae BY4716 growth, OD600, 24 h; higher = more signal, called active from +8 up or from −8 down.
A short description of test [13]: viability profiling in MM1S myeloma cells – cell-based, resazurin fluorescence, basal, 24 h, PK04 Diversity Set, profiling panel (AID 1174). Further: test concentration not given here. Conditions: higher = more signal, called active from +8 up or from −8 down.
Test [14] concerns the target Dihydroorotate dehydrogenase (quinone), mitochondrial (Plasmodium falciparum (isolate 3D7)) (UniProt Q08210). The experiment in a line: inhibition of P. falciparum DHODH – biochemical, C-terminal His tag, absorbance 600 nm, primary screen (AID 1175).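 Further: recombinant parasite enzyme with a five histidine tag at its C terminus; test concentration not given here.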 Conditions: PfDHODH enzyme, DCIP absorbance 600 nm; higher = more signal, called active from +8 up or from −8 down.
Test [15] in a line: inhibition of PAO1 biofilm formation – strain PAO1, LB-PBS medium, absorbance 600 nm, primary screen (AID 1176). Further: test concentration not given here. Conditions: P. aeruginosa PAO1 growth/biofilm, A600, 12 h; higher = more signal.
A short description of test [16]: growth modulation of vineyard yeast isolate – strain RM11-1a, OD600, basal, 24 h, primary screen (AID 1177).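 Further: cultures grown under basal conditions with no added stressor; test concentration not given here.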 Conditions: S. cerevisiae RM11-1a growth, OD600, 24 h; higher = more signal, called active from +8 up or from −8 down.
A short description of test [17]: growth of efflux-deficient E. coli DRC39 – strain DRC39, OD650, 24 h, E. coli filamentation inducers, primary screen (AID 1178).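 Further: growth measured as culture turbidity by optical density at 650 nm; test concentration not given here.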 Conditions: E. coli DRC39 acrAB, higher = more signal, called active from +8 up or from −8 down.
The nature of test [18]: growth of efflux-deficient E. coli DRC39 – strain DRC39, OD650, 48 h, E. coli filamentation inducers, primary screen (AID 1179).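 Further: screen aims at cell division blockers that make cells filament.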 Particulars: E. coli DRC39 delta-acrAB growth, higher = more signal, called active from +8 up or from −8 down.
Test [19] in a line: viability profiling in RPMI8226 myeloma cells – cell-based, resazurin fluorescence, basal, 24 h, PK04 Diversity Set, profiling panel (AID 1180).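 Further: RPMI8826 multiple myeloma cell line at 5000 cells per well; test concentration not given here.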 Particulars: higher = more signal.
For test [20], the target named is E3 ubiquitin-protein ligase XIAP (Homo sapiens) (UniProt P98170). The experiment in a line: small molecules binding XIAP protein – biophysical, small-molecule microarray, fluorescence 635 nm, primary screen (AID 1181).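 Further: score merges 667 nm emission and signal to noise over triplicate slides.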 Conditions: higher = more signal.
Sequence of E3 ubiquitin-protein ligase XIAP (Homo sapiens) (P98170 whole entry, looked up): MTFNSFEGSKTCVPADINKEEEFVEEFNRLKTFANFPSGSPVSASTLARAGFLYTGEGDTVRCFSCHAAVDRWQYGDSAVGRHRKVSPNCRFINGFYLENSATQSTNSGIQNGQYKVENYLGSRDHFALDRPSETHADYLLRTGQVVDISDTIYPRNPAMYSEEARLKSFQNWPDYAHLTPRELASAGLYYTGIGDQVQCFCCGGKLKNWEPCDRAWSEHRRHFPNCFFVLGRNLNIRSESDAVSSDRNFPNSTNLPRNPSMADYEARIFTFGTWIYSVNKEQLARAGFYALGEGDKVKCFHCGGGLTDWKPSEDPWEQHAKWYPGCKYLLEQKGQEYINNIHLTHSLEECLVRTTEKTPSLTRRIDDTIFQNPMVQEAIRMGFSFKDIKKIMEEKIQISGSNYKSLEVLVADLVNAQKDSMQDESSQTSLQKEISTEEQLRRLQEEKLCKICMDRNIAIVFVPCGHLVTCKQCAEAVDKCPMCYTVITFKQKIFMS

Sequence of Dihydroorotate dehydrogenase (quinone), mitochondrial (Plasmodium falciparum (isolate 3D7)) (Q08210 whole entry, looked up): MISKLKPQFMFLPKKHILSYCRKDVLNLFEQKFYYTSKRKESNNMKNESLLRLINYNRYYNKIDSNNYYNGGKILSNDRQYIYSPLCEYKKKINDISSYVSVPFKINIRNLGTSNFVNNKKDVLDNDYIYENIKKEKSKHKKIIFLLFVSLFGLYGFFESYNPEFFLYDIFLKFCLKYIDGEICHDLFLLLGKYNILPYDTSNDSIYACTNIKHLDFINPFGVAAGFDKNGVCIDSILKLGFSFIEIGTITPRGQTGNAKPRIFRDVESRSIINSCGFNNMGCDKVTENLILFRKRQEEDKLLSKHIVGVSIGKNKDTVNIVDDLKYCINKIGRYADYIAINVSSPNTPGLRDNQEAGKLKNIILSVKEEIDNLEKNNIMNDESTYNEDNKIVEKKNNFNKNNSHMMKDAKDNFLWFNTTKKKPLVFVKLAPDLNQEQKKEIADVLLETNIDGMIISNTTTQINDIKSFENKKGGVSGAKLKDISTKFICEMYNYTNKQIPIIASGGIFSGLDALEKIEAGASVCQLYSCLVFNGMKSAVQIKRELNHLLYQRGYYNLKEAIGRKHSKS

In the case of `CC(C)=C1C(=O)C(c2ccccc2)=C2CN3C(=O)N(CCc4ccccc4)C(=O)[C@]3(Cc3ccccc3)[C@H]21`, the z-score in [1] is -0.778; in test [2], 0.66; in test [3] it was 0.0577; in test [4], 0.492; in test [5], -0.895; in test [6], -0.366. In addition, the z-score in [7] was -0.623 (inactive); in test [8] it was -0.0727; in test [9] it was -0.496; in test [10], -0.723 (inactive); in test [11], -1.18; in [12], 0.66 (inactive). For the same molecule, the z-score in test [13] was -0.692 (inactive); in test [15] it was 0.178 (inactive); in [16] it was 0.071 (inactive); in [17], -0.652 (inactive); in test [18], -0.295 (inactive); in [19] it was -0.693. Moreover, the composite z-score is 0.223 (inactive) in test [14] and -0.122 in test [20].

Consider `C[C@@H]1NC(=O)[C@H](Cc2ccccc2)NC(=O)[C@@]23C(=O)N[C@@H](Cc4ccccc4)C2[C@H](C)[C@@]2(C)O[C@H]2C3/C=C/C/C=C\CNC1=O` (stereo not given in full), for which the z-score was -0.0598 in test [1]; 0.523 in test [2]; -0.706 in test [3]; 0.0254 in test [4]; -1.65 in test [5]; -0.971 in test [6]. Moreover, the z-score in test [7] is -0.206 (inactive); in test [8], 0.814; in [9], 0.546; in test [10], -0.207 (inactive); in test [11], -0.51; in test [12] it was -0.256 (inactive). Further, the z-score in test [13] was -0.0224 (inactive); in test [15] it was 0.236 (inactive); in test [16], 0.657 (inactive); in test [17], -0.593 (inactive); in test [18] it was -0.514 (inactive); in test [19], -0.0497. Besides, the figures for the composite z-score in test [14] and in [20] were 0.398 (inactive) and -0.119, respectively.

Consider `COc1ccc(NN2C(C(O)c3cc(OC)c(OC)c(OC)c3)C=CC3C(=O)N(C4CCCCC4)C(=O)C32)cc1` (stereo not given), for which the z-score is -0.753 in test [1]; -1.42 in [2]; 1.17 in [3]; 0.651 in test [4]; -0.177 in test [5]; 0.861 in test [6]. In addition, the z-score was -0.569 (inactive) in [7]; 0.00692 in test [8]; -1.78 in test [9]; 0.239 (inactive) in [10]; -0.665 in [11]; -0.376 (inactive) in test [12]. Further, the z-score in [13] is -0.946 (inactive); in test [15], 0.89 (inactive); in test [16] it was 0.389 (inactive); in test [17], -1.02 (inactive); in [18], 0.187 (inactive); in [19], -1.48. Further, the composite z-score in test [14] was -0.41 (inactive); in [20], 0.147.

Consider `NC(=O)[C@H]1[C@@H]2C(=O)O[C@@H](c3ccccc3)[C@@H](c3ccccc3)N2[C@@H](c2ccc(O)cc2)[C@]12C(=O)Nc1ccc(C#CCCO)cc12`, for which the z-score in test [1] is -0.191; in test [2] it was -0.0912; in test [3], 0.0926; in [4] it was -0.664; in test [5] it was 0.0381; in test [6], -1.59. The z-score in [7] is -0.699 (inactive); in test [8], -0.583; in [9] it was 0.196; in test [10], -0.0774 (inactive); in [11] it was -0.744; in [12] it was -0.383 (inactive). The z-score in [13] was -0.354 (inactive); in test [15] it was -0.0604 (inactive); in test [16], -1.03 (inactive); in test [17], -0.847 (inactive); in test [18], -1.18 (inactive); in test [19], -0.616. Moreover, the figures for the composite z-score in test [14] and in test [20] were -0.25 (inactive) and 0.135, respectively.
